Screening data (PubChem BioAssay)
Pf Dd2 inh: Plasmodium falciparum Dd2 growth inhibition; P. falciparum Dd2 growth, SYBR Green, 72 h; Potency, µM (top dose mostly 28.9 µM), inactives show top-dose activity, negative = inhibition, hits mostly inhibitors; 120,000 tested, 4.3% active; AID 1347417; active = well fitted inhibition curve with a large enough effect;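 also: plate controls were DMSO vehicle for no effect and reference drug for full effect; nearly all actives have a fitted effect of over 65% in size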
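Infected erythrocytes (Dd2, 0.3% parasitemia, 2.5% hematocrit final) are added to compound in RPMI-1640/Albumax II medium, grown 72 h at 37C in low oxygen, then lysed with saponin/Triton-X containing SYBR Green and read by fluorescence.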
* = called active by the depositor; i = inactive; [ ] = dose if it differs, or a comment. Shown is part of a subset that was picked to be rich in hits. Potency is read from the fitted curve at half-maximal effect.

SMILES	Pf Dd2 inh
O=C1NC(=NC2CCCC2)C2(CCN(Cc3cccnc3)CC2)N1c1cc(F)cc(F)c1	-68.0%
Cc1nc([C@@H]2CN(C(=O)c3noc(C)c3Cn3cccn3)C[C@H]2C(N)=O)n[nH]1	-6.8%
Cc1ccc(C(=O)N2CCCC3(CC(c4cccc(C(F)(F)F)c4)=NO3)C2)cc1 (stereo not drawn)	-6.5%
Cn1nccc1CCC(=O)N[C@@H]1CCOC[C@H]1Oc1ccccn1	-2.5%
COc1ccc2cc3cc(C(=O)NCc4ccccc4OC)oc3nc2c1	i
Cc1ccc2nc(N(Cc3cccnc3)C(=O)C3CCCCC3)sc2c1	2.51µM*
CCOc1ccc(NC(=O)Cn2c(-c3ccc(F)cc3)nc(C)c(CCO)c2=O)cc1	-17.0%
C=CCNC(=O)CCc1c(C)nn(-c2ccc(F)cc2)c1Oc1ccccc1F	i
COc1ccc(C(C)NC(=O)c2cc(-c3ccccc3)cn2C)cc1OC (stereo not drawn)	-24.5%
COc1ccc(OC)c(NC(=O)Cn2c(=O)c(-c3noc(C)n3)c3n(c2=O)CCCC3)c1	54.2%
O=C(CN1C(=O)NC2(CCCCC2)C1=O)Nc1ccccc1	17.3%
CC(=O)N1CCCC1c1nc(C2CN(C(=O)c3ccsc3)C2)no1 (stereo not drawn)	-18.8%
Cc1ccc(CCNC(=O)c2cc3c(N4CCCC4)nc(C)cn3n2)cc1	-12.5%
COc1ccc(-c2nc(C3CC(=O)N(c4ccc(F)c(Cl)c4)C3)no2)c(OC)c1 (stereo not drawn)	45.8%
Cc1cc(C(=O)N2CCCn3nc(C(=O)NCCN(C)C)cc3C2)ccc1F	-1.6%
NC(=O)c1cc[nH]c1C1CCCN(Cc2ccc3c(c2)CCO3)C1 (stereo not drawn)	i
CCCOc1ccccc1C(C)Nc1nc(-c2cccnc2)nc2c1CNC2 (stereo not drawn)	11.2µM*
Cc1cc(CN(C)C(=O)CC(c2ccccc2)c2ccc3c(c2)OCO3)n[nH]1 (stereo not drawn)	i
Cc1cccc(N2CCN(c3nc4ccccc4c(=O)n3-c3ccc(Cl)cc3)CC2)c1C	i
Cc1nn2c(c1-c1ccccc1-c1ccccc1)N(Cc1cccc(O)c1)CCC2	0.794µM*
COCC1CN(C(C)=O)CC12CCN(S(=O)(=O)c1ccc(OC)cc1)CC2 (stereo not drawn)	-10.9%
COc1cccc(Nc2ccc3c(n2)C(C)(C(=O)NCCc2ccccn2)CN(C)C3)c1 (stereo not drawn)	3.16µM*
Cc1ccsc1C(=O)N1CCC(O)(c2ccccc2)[C@H](N(C)C)C1 (stereo partly drawn)	i[5.79 µM]
CC(C)NC(=O)N1CNC(=O)C12CCN(C(=O)c1ccccc1)CC2	1.8%
CCCOc1ccc(C2c3c(-c4c(C)cc(C)cc4O)n[nH]c3C(=O)N2CCO)cc1 (stereo not drawn)	i
SMILES	Pf Dd2 inh
Cc1ccccc1-c1nccc2c(=O)cc(C3=CCOCC3)oc12	10µM*
CC(C)C(=O)N1CCCC(Cc2nc(C3CCOCC3)no2)C1 (stereo not drawn)	-1.4%
O=C(NCc1cccnc1)c1nc(-c2ccc(F)cc2)c2ccccn12	-19.9%
COc1cc(NC(=O)c2ccc3c(c2)N(C)C2CCCN2C3=O)cc(OC)c1OC (stereo not drawn)	i
COCc1ccc2c(c1)c(OC(C)(C)C(=O)NCC(F)(F)F)nn2Cc1ccccc1	i
COc1cccc(CN2CCOC[C@H](Oc3ccc(C(F)(F)F)cc3)C2)c1	-23.2%[44.1 µM]
COCCN1CCCCC(CC(=O)Nc2ccc(OC)cc2)C1=O (stereo not drawn)	1.0%
O=C(NCCc1nc2ccccc2[nH]1)C1CCN(C(=O)N2CC3CC(C2)[C@H]2CCCC(=O)N2C3)CC1 (stereo partly drawn)	i
CCNc1ncc(CN2CCCC(CCc3cccc(C(F)(F)F)c3)C2)cn1 (stereo not drawn)	7.94µM*
Cc1ccc(Nc2c(-c3ccc(N4CCOCC4)cc3)nc3ccc(Cl)cn23)cc1	47.1%
CCCc1ccc(S(=O)(=O)N2CCN(C3CCN(CCC(C)C)C3=O)CC2)cc1 (stereo not drawn)	5.62µM*
COc1ccccc1-c1ccc2ncc(Nc3ccccc3)n2n1	7.94µM*
COC(=O)c1c(NC(=O)COc2c(C)ccc(C)c2C)sc2c1CCC(C)C2 (stereo not drawn)	26.3%
Cc1noc([C@H]2CCN(C(=O)C3CC3)C[C@H]2NC(=O)C2CC2)n1	i[5.79 µM]
COc1ccc(CN2CCCn3nc(C)c(-c4ccccc4Oc4ccccc4)c32)cc1O	1.26µM*
CCCCC1CN(c2ccc(Cl)cc2)C(=O)CN1C(=O)CNC(=O)OC (stereo not drawn)	-9.5%
Cc1nnnn1-c1cccc(C(=O)Nc2ccc3c(c2)C(=O)N2CCC[C@H]2C(=O)N3)c1	-2.6%
COc1ccc(-c2nc(C3CC3)nc3c2CCN(Cc2ccc(NC(C)=O)cc2)CC3)cc1	8.91µM*
COC[C@@H]1CN(C(=O)c2ccc3ncccc3c2)C[C@H]1c1ccccn1	-5.8%
Cc1ccc2c(c1)c(=O)c(C(=O)c1ccncc1)cn2CC(=O)Nc1ccccc1Cl	i
O=C(c1ccc(CC2CCCNC2)cc1)N1CCc2nc[nH]c2C1 (stereo not drawn)	5.0%
O=C(c1cnn(Cc2ccccc2)c1)N1CCCn2nc(CO)cc2C1	-12.1%
COC(=O)[C@@H](C)NC(=O)[C@H]1CN(C(=O)c2cccnc2)CCN1C(=O)NC1CCCCC1	14.1%
